From PubChem BioAssay (NCI)
The panel holds about 83,000 compounds, 20% with a hit somewhere; the sample as a whole holds those more often.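 Interpretation: 100, growth as untreated; towards 0, rising growth inhibition; 0, no net growth; 0 to -100, cell death. Compounds scoring below 10 were considered active.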 Activity calls are given as the source filed them.

Tested on: HL-60(TB) leukemia
Experiment: NCI-60 one-dose screen, 48 h (100 = growth as untreated, 0 = no growth, -100 = all killed)
Details: 10 µM unless noted

Row | SMILES | growth
1 | CSCCC(C(=O)O)N1C(=O)/C(=C/c2ccc(O)c(O)c2)SC1=S (stereo not given) | 103% (inactive)
2 | Cc1ccc(C(=O)Nc2ccc(CNCCN3CCNCC3)c(C(F)(F)F)c2)cc1C#Cc1cnc2cccnn12 | -54.7% (active)
3 | O=C1[C@H]2Cc3c([nH]c4ccccc34)[C@@H](c3c(Cl)cccc3Cl)N2C(=O)CN1C1CCN(CC2CCCCC2)CC1 | 35.4% (inactive)
4 | Nc1nc(N)c2c(n1)NC(c1ccc(Cl)cc1)CC(c1ccc(Nc3nc(NCCO)nc(N4CCOCC4)n3)cc1)=N2 (stereo not given) | 27% (inactive)
5 | CC/C(=C/c1c(O)cccc1OC)c1ccc2c(OC)cccc2[o+]1 | 106% (inactive)
